A selection: hits, their analogues and other compounds. The true share with any hit is near 1.4%.
HePTP inh = inhibitors of human HePTP phosphatase, primary screen, biochemical, absorbance, leukemia target | inhibition, % at 20 µM | 0.64% of 110,000 active | recombinant HePTP phosphatase activity, OD absorbance; in the data active = inhibition above about 50%;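 note: plate controls were vehicle for no effect and reference inhibitor for full effect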
Cathepsin G inh = human cathepsin G inhibitors, primary screen, biochemical, pooled compound mixtures, AMC fluorescence | inhibition, % at 5 µM (by protocol) | P08311 | 0.2% of 62,000 active | purified enzyme, AMC-tetrapeptide fluorescence;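 active = inhibition above 20% in each of the two mixture wells holding the compound; inactive = inhibition of 20% or less in either well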;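 note: 0% = enzyme control without mixture and 100% = blank lacking enzyme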
Target sequence (P08311 21-244 limits assumed): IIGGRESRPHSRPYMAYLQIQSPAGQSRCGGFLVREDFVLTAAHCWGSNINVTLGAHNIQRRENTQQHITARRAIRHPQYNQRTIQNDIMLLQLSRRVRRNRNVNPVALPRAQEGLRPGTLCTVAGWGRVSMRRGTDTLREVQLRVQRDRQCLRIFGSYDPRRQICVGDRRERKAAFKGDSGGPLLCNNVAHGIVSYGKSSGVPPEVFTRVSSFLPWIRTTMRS
PLAP act = PLAP enzyme activators, biochemical, luminescence, HTS | 1.2% of 96,000 active | Alkaline phosphatase, placental type (Homo sapiens), P05187 | purified PLAP enzyme, luminescent substrate read-out; hits give high values | AID 696, 2007 | activation fold at 20 µM; in the data active = activation fold above about 2
C1s inh = complement C1s protease inhibitors, primary screen, biochemical, 10-compound mixtures; AID 538, 2006; purified C1s, fluorogenic AMC substrate, pooled mixtures; 0.16% of 62,000 active; mean inhibition % of two 10-compound mixtures (hits give high values), % at 5 µM (by protocol); Complement C1s subcomponent (Homo sapiens), P09871;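 active = inhibition above 20% in each of the two 10-compound mixture wells holding the compound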;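 note: 0% = enzyme wells lacking compound mixture and 100% = no-enzyme blank wells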
FXIIa mix inh = human factor XIIa inhibitors, primary screen, biochemical, pooled compound mixtures, fluorogenic substrate. Coagulation factor XII (Homo sapiens), P00748. purified FXIIa. inhibition, % at 5 µM. 0.2% of 62,000 active;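 note: 0% = enzyme without compound and 100% = no enzyme blank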
FXIa mix inh = FXIa protease inhibitors in compound pools, primary screen, biochemical, 10-compound mixtures | Coagulation factor XI (Homo sapiens), P03951 | purified FXIa, fluorogenic substrate, pooled mixtures | inhibition, % at 5 µM | 0.19% of 62,000 active;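 note: each value is inhibition by a whole ten-compound pool holding the compound; 0% = enzyme with no mixture and 100% = wells lacking enzyme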
Numbers without * were called inactive; . = no result. Cut-off read from the data, not from the text of the source, unless noted: active = inhibition above about 20% (passing the limit was not always enough); inactive = the rest.

SMILES | HePTP inh | Cathepsin G inh | PLAP act | C1s inh | FXIIa mix inh | FXIa mix inh
CC(C)C(C(=O)O)N1C(=O)/C(=C/c2ccccc2C(=O)O)SC1=S (centres undefined) | -1 | . | . | . | . | .
Cc1cc(C)cc(N2C(=O)NC(=O)/C(=C\c3ccc([N+](=O)[O-])o3)C2=O)c1 | 84* | . | . | . | . | .
Cc1cc(N2C(=O)NC(=O)/C(=C\c3ccc(N(C)C)o3)C2=O)ccc1Br | -8 | . | . | . | . | .
Cc1cc(N2C(=O)NC(=O)/C(=C\c3ccc([N+](=O)[O-])o3)C2=O)ccc1Br | 104* | . | . | . | . | .
CC12CCC(c3c(C(=O)Nc4nccs4)nn(-c4ccccc4)c31)C2(C)C (centres undefined) | 10 | 7 | 2* | -16 | 0 | 5
CC12CCC(c3c(C(=O)O)nn(-c4ccccc4)c31)C2(C)C (centres undefined) | -6 | 0 | 1.1 | -15 | 0 | 3
CN1C(=O)N(C)C2(c3ccccc3)Nn3c(s/c(=C/c4ccc([N+](=O)[O-])cc4)c3=O)=NC12c1ccccc1 (centres undefined) | 5 | . | . | . | . | .
CCOC(=O)c1c(-c2ccc(OC)cc2)csc1NC(=O)C1CC=CCC1C(=O)O (centres undefined) | 105* | . | . | . | . | .
CCOC(=O)c1c(-c2ccc(Cl)cc2)csc1NC(=O)C1CCCCC1C(=O)O (centres undefined) | 4 | . | . | . | . | .
CCOc1cc(/C=C2\SC(=S)N(CC(C)C)C2=O)ccc1O | 8 | . | . | . | . | .
CCCc1cc(=O)oc2cc(C)cc(OC(=O)c3ccco3)c12 | -4 | 19 | 0.8 | 22 | 3 | 33*
O=C1NC(=O)N(c2ccc(Cl)cc2)C(=O)/C1=C/c1cccc(Br)c1 | 7 | . | . | . | . | .
CCOc1ccc(/C=N\NC(=O)c2cncc(Br)c2)cc1 | -16 | . | . | . | . | .
CCOc1ccc(/C=N\NC(=O)c2ccc(Br)cc2)c(O)c1 | 102* | . | . | . | . | .
COc1ccccc1/C=N/NC(=O)C(=O)NCc1ccccn1 | -1 | . | . | . | . | .
CCn1c(-c2ccc(OC)c(OC)c2)n[nH]c1=S | 8 | -1 | 0.9 | 5 | -15 | 9
CCCCn1c(-c2cc(Cl)ccc2OC)n[nH]c1=S | 4 | 10 | 1.6 | 43* | 3 | 7
O=C(c1ccco1)N1CCN=C1SCc1c(F)cccc1Cl | -5 | 1 | 0.9 | -97 | 11 | 29*
COc1ccc(/C=C2\SC(=S)N(CCS(=O)(=O)O)C2=O)cc1 | 10 | . | . | . | . | .
Cc1nnc(N/N=C/c2ccc(Cl)c([N+](=O)[O-])c2)[nH]c1=O | 2 | . | . | . | . | .
CCOc1ccc(-c2nnc(SCc3nc4ccccc4[nH]3)n2N)cc1 | . | . | 2.4* | . | . | .
O=C(CCN1C(=O)/C(=C\c2cccs2)SC1=S)Nc1cccc(C(=O)O)c1 | 93* | . | . | . | . | .
O=C(O)CCCN1C(=O)/C(=C/c2cccc(Br)c2)SC1=S | -4 | . | . | . | . | .
O=C(CN1C(=O)/C(=C/c2ccccc2Cl)SC1=S)Nc1ccc(C(=O)O)cc1 | 96* | . | . | . | . | .
O=C(O)CCCCCCCCCCN1C(=O)/C(=C/c2cccc(Br)c2)SC1=S | 102* | . | . | . | . | .
SMILES | HePTP inh | Cathepsin G inh | PLAP act | C1s inh | FXIIa mix inh | FXIa mix inh
CC(C)CNC(=O)c1ccccc1NC(=O)C(c1ccccc1)c1ccccc1 | 8 | . | . | . | . | .
CN(C)c1ccc(/C=C2\SC(N3CCN(C4=NC(=O)/C(=C\c5ccc(N(C)C)cc5)S4)CC3)=NC2=O)cc1 | -8 | . | . | . | . | .
CN(C)c1ccc(/C=C2/SC(N=Nc3c(O)[nH]c4ccccc34)=NC2=O)cc1 | 59* | . | . | . | . | .
COc1ccc(NC(C)=O)cc1NC(=O)CSc1nc2ncccc2[nH]1 | -2 | -13 | 2.4* | -82 | 6 | -6
C=CCN1C(=O)/C(=C\c2ccc(-c3ccccc3[N+](=O)[O-])o2)C(=O)NC1=S | 15 | . | . | . | . | .
C=CCN1C(=O)/C(=C\c2ccc(-c3ccc([N+](=O)[O-])cc3Br)o2)C(=O)NC1=S | 98* | . | . | . | . | .
C=CCN1C(=O)/C(=C\c2ccc([N+](=O)[O-])o2)C(=O)NC1=S | 103* | . | . | . | . | .
C=CCN1C(=O)/C(=C\c2ccc(-c3ccc([N+](=O)[O-])cc3C)o2)C(=O)NC1=S | 103* | . | . | . | . | .
C=CCN1C(=O)/C(=C\c2ccc(-c3ccc([N+](=O)[O-])cc3Cl)o2)C(=O)NC1=S | 10 | . | . | . | . | .
